From PubChem BioAssay AID1159580 (chemical genetic matrix, 2015)
Out of some 5,500 compounds screened, about 2,000 (36%) were called active. Another 18% or so got no clear call; they are omitted. Cut-off read from the data, not from the text of the source: active = normalized growth mostly below about 0.91 (no sharp cut-off); inconclusive = no clear call, values can overlap the other calls; inactive = mostly above about 0.92. The list shows a part of the results.

Assay: chemical genetic growth profiling, strain panel (AID 1159580);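 note: tested at 20 µM; growth read once vehicle control cultures reached saturation at 30 °C; 1 = growth at the plate median or of vehicle wells; lower values mean less growth of the strain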
Details: growth OD

Measured: normalized growth

CC(C)c1nc(N(C)S(C)(=O)=O)nc(-c2ccc(F)cc2)c1/C=C/[C@@H](O)C[C@@H](O)CC(=O)O
active: S. cerevisiae deletion strains, locus YLL041C, strain sdh2, stronger effect = lower value 0.9 | S. cerevisiae deletion strains, locus YLR113W, strain HOG1, stronger effect = lower value 0.232 | S. cerevisiae deletion strains, locus YNL183C, strain NPR1, stronger effect = lower value 0.0704 | S. cerevisiae deletion strains, locus YOR231W, strain MKK1, stronger effect = lower value 0.124 | S. cerevisiae deletion strains, locus YPL256C, strain CLN2, stronger effect = lower value 0.162
inactive: S. cerevisiae deletion strains, locus YJR075W, strain HOC1, stronger effect = lower value 0.996 | S. cerevisiae deletion strains, locus YKL009W, strain mrt4, stronger effect = lower value 1.01 | S. cerevisiae deletion strains, locus YKL068W, stronger effect = lower value 1.03 | S. cerevisiae deletion strains, locus YKL085W, strain MDH1 (second series), stronger effect = lower value 0.992 | S. cerevisiae deletion strains, locus YKL085W, strain MDH1, stronger effect = lower value 0.992 | S. cerevisiae deletion strains, locus YKL160W, strain elf1, stronger effect = lower value 0.994 | S. cerevisiae deletion strains, locus YKL190W, strain CNB1, stronger effect = lower value 1.01 | S. cerevisiae deletion strains, locus YKR001C, strain vps1, stronger effect = lower value 1.03 | S. cerevisiae deletion strains, locus YKR026C, strain gcn3, stronger effect = lower value 1.02 | S. cerevisiae deletion strains, locus YKR091W, strain srl3, stronger effect = lower value 1.01 | S. cerevisiae deletion strains, locus YLL001W, strain dnm1, stronger effect = lower value 1.03 | S. cerevisiae deletion strains, locus YLL026W, stronger effect = lower value 1.01 | S. cerevisiae deletion strains, locus YLR027C, strain aat2, stronger effect = lower value 1.01 | S. cerevisiae deletion strains, locus YLR039C, strain RIC1, stronger effect = lower value 1.31 | S. cerevisiae deletion strains, locus YLR058C, strain SHM2, stronger effect = lower value 1 | S. cerevisiae deletion strains, locus YLR102C, strain apc9, stronger effect = lower value 1.02 | S. cerevisiae deletion strains, locus YLR221C, strain rsa3, stronger effect = lower value 1.06 | S. cerevisiae deletion strains, locus YLR258W, strain gsy2, stronger effect = lower value 1.01 | S. cerevisiae deletion strains, locus YLR262C, strain YPT6 (second series), stronger effect = lower value 1.1 | S. cerevisiae deletion strains, locus YLR262C, strain YPT6, stronger effect = lower value 1.26 | S. cerevisiae deletion strains, locus YLR268W, strain sec22, stronger effect = lower value 0.994 | S. cerevisiae deletion strains, locus YLR320W, strain mms22, stronger effect = lower value 1.01 | S. cerevisiae deletion strains, locus YLR330W, strain CHS5, stronger effect = lower value 0.999 | S. cerevisiae deletion strains, locus YLR342W, strain FKS1 (second series), stronger effect = lower value 1.03 | S. cerevisiae deletion strains, locus YLR342W, strain FKS1, stronger effect = lower value 1.03 | S. cerevisiae deletion strains, locus YLR357W, strain rsc2, stronger effect = lower value 0.994 | S. cerevisiae deletion strains, locus YLR370C, strain arc18, stronger effect = lower value 1.03 | S. cerevisiae deletion strains, locus YLR371W, strain rom2, stronger effect = lower value 1.01 | S. cerevisiae deletion strains, locus YLR384C, strain iki3, stronger effect = lower value 1 | S. cerevisiae deletion strains, locus YLR418C, strain cdc73, stronger effect = lower value 1 | S. cerevisiae deletion strains, locus YML016C, strain PPZ1, stronger effect = lower value 0.999 | S. cerevisiae deletion strains, locus YML032C, strain rad52, stronger effect = lower value 1.01 | S. cerevisiae deletion strains, locus YML120C, strain ndi1, stronger effect = lower value 1.02 | S. cerevisiae deletion strains, locus YML124C, strain tub3, stronger effect = lower value 0.997 | S. cerevisiae deletion strains, locus YMR058W, strain fet3, stronger effect = lower value 1.02 | S. cerevisiae deletion strains, locus YMR078C, strain ctf18, stronger effect = lower value 1.01 | S. cerevisiae deletion strains, locus YMR125W, strain sto1, stronger effect = lower value 1.02 | S. cerevisiae deletion strains, locus YMR129W, stronger effect = lower value 1.04 | S. cerevisiae deletion strains, locus YMR205C, strain PFK2, stronger effect = lower value 1.02 | S. cerevisiae deletion strains, locus YMR223W, strain ubp8, stronger effect = lower value 1.01 | S. cerevisiae deletion strains, locus YMR231W, strain pep5, stronger effect = lower value 0.958 | S. cerevisiae deletion strains, locus YMR263W, strain SAP30, stronger effect = lower value 0.994 | S. cerevisiae deletion strains, locus YMR307W, strain GAS1, stronger effect = lower value 1.01 | S. cerevisiae deletion strains, locus YNL067W, strain RPL9B, stronger effect = lower value 0.989 | S. cerevisiae deletion strains, locus YNL071W, strain lat1, stronger effect = lower value 1.01 | S. cerevisiae deletion strains, locus YNL128W, strain TEP1, stronger effect = lower value 0.988 | S. cerevisiae deletion strains, locus YNL153C, strain GIM3, stronger effect = lower value 0.989 | S. cerevisiae deletion strains, locus YNL209W, strain ssb2, stronger effect = lower value 1.02 | S. cerevisiae deletion strains, locus YNL233W, strain BNI4, stronger effect = lower value 0.988 | S. cerevisiae deletion strains, locus YNL248C, strain rpa49, stronger effect = lower value 1.02 | S. cerevisiae deletion strains, locus YNL250W, strain rad50, stronger effect = lower value 0.982 | S. cerevisiae deletion strains, locus YNL271C, strain bni1, stronger effect = lower value 0.976 | S. cerevisiae deletion strains, locus YNL298W, strain CLA4, stronger effect = lower value 1.02 | S. cerevisiae deletion strains, locus YNL307C, strain MCK1, stronger effect = lower value 1.02 | S. cerevisiae deletion strains, locus YNL322C, strain KRE1 (second series), stronger effect = lower value 1.03 | S. cerevisiae deletion strains, locus YNL322C, strain KRE1, stronger effect = lower value 1 | S. cerevisiae deletion strains, locus YNR049C, strain mso1, stronger effect = lower value 1.02 | S. cerevisiae deletion strains, locus YNR052C, strain pop2, stronger effect = lower value 0.929 | S. cerevisiae deletion strains, locus YOL006C, strain TOP1, stronger effect = lower value 1.01 | S. cerevisiae deletion strains, locus YOL012C, strain htz1 0.882 | S. cerevisiae deletion strains, locus YOL147C, strain pex11, stronger effect = lower value 1.01 | S. cerevisiae deletion strains, locus YOR001W, strain rrp6, stronger effect = lower value 1.01 | S. cerevisiae deletion strains, locus YOR061W, strain CKA2, stronger effect = lower value 0.994 | S. cerevisiae deletion strains, locus YOR069W, strain VPS5, stronger effect = lower value 1.01 | S. cerevisiae deletion strains, locus YOR070C, strain gyp1, stronger effect = lower value 1.01 | S. cerevisiae deletion strains, locus YOR080W, strain dia2, stronger effect = lower value 1.01 | S. cerevisiae deletion strains, locus YOR083W, strain WHI5, stronger effect = lower value 0.996 | S. cerevisiae deletion strains, locus YOR106W, strain vam3, stronger effect = lower value 1.02 | S. cerevisiae deletion strains, locus YOR136W, strain idh2, stronger effect = lower value 1 | S. cerevisiae deletion strains, locus YOR144C, strain elg1, stronger effect = lower value 1 | S. cerevisiae deletion strains, locus YOR184W, strain ser1, stronger effect = lower value 0.997 | S. cerevisiae deletion strains, locus YOR265W, strain rbl2, stronger effect = lower value 1.01 | S. cerevisiae deletion strains, locus YOR270C, strain vph1, stronger effect = lower value 0.975 | S. cerevisiae deletion strains, locus YOR290C, strain snf2, stronger effect = lower value 1 | S. cerevisiae deletion strains, locus YOR316C, strain cot1, stronger effect = lower value 1.01 | S. cerevisiae deletion strains, locus YPL051W, strain arl3, stronger effect = lower value 1.02 | S. cerevisiae deletion strains, locus YPL055C, strain LGE1, stronger effect = lower value 0.998 | S. cerevisiae deletion strains, locus YPL078C, strain atp4, stronger effect = lower value 1.02 | S. cerevisiae deletion strains, locus YPL106C, strain sse1, stronger effect = lower value 1.03 | S. cerevisiae deletion strains, locus YPL240C, strain hsp82, stronger effect = lower value 0.992 | S. cerevisiae deletion strains, locus YPL241C, strain CIN2, stronger effect = lower value 1.01 | S. cerevisiae deletion strains, locus YPR119W, strain clb2, stronger effect = lower value 0.998 | S. cerevisiae deletion strains, locus YPR141C, strain kar3, stronger effect = lower value 1.01 | S. cerevisiae deletion strains, locus YPR163C, strain tif3, stronger effect = lower value 1.01 | S. cerevisiae deletion strains, locus YPR167C, strain met16, stronger effect = lower value 1 | S. cerevisiae deletion strains, strain wtn01, stronger effect = lower value 1 | S. cerevisiae strains, strain wild type, stronger effect = lower value 0.994
